According to PubChem BioAssay (Tox21):
Inconclusive results are not listed. Values without a mark were called inactive. Activity calls are given as the source filed them. Calls follow the shape of the full dose curve.

test: qHTS assay for small molecule agonists of the p53 signaling pathway - cell viability (AID 651633); details: p53RE-bla HCT-116 viability, ATP luminescence, 16 h; series mostly up to 83.3 µM; activity change, negative = cytotoxicity: at the top concentration; also: nearly all actives have a fitted effect of over 30% in size;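 as to activity change, negative = cytotoxicity: p53RE-bla HCT reporter cells with a stable beta-lactamase p53 reporter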
From the text: National Center for Advancing Translational Sciences [NCATS]
NIH Chemical Genomics Center [NCGC]
U.S. Environmental Protection Agency [EPA]
National Institutes of Environmental Health Sciences [NIEHS]
National Toxicology Program [NTP]
U.S. Food and Drug Administration [FDA]
p53, a tumor suppressor protein, is activated following cellular insult, including DNA damage and other cellular stresses. The activation of p53 regulates cell fate by inducing DNA repair, cell cycle arrest, apoptosis, or cellular senescence. The activation of p53, therefore, is a good indicator of DNA damage and other cellular stresses. […] The activation of the reporter gene under culture conditions can be detected by fluorescence intensity. This cell line was used to screen the Tox21 compound library in a 1536-well plate format and to identify agonists that activate the p53 signaling pathway.
Tox21 Assay Protocol Summary:
The p53RE-bla cells were dispensed at 4,000 cells/5 ul/well in 1536-well black wall/clear bottom plates using a Multidrop dispenser. After the assay plates were incubated at a 37 C/5% CO2 incubator for 5 hours, 23 nL of compounds dissolved in DMSO, positive controls or DMSO only was transferred to the assay plate by a pin tool. The plates were incubated at 37 C for 16 hours. After 1 uL of LiveBLAzerTM B/G FRET substrate was added using a Flying Reagent Dispenser, the plates were incubated at room temperature for 2 hours, and fluorescence intensity was measured by an Envision plate reader.
For cell viability readout that measures cytotoxicity, 4 ul/well of CellTiter-Glo reagent was added into the assay plates using a Flying Reagent Dispenser. After 30 min incubation at room temperature, the luminescence intensity in the plates was measured using a ViewLux plate reader.
% is scaled to controls: 0 for no effect and ±100 for the full control effect; potency is read from the fitted curve at half-maximal effect.

Row | Structure (SMILES) | Potency | activity change, negative = cytotoxicity
1 | CCCCCCCCCCCCCCCCC(C(=O)O)C(O)(CC(=O)O)C(=O)O (stereo not given) | 29.8 µM (active) | 
2 | CCc1cn([C@H]2C[C@H](O)[C@@H](CO)O2)c(=O)[nH]c1=O |  | -21.7%
3 | COc1cc([C@@H]2c3cc4c(cc3[C@@H](O[C@@H]3O[C@@H]5CO[C@@H](C)O[C@H]5[C@H](O)[C@H]3O)[C@H]3COC(=O)[C@H]23)OCO4)cc(OC)c1O | inactive | 
4 | COc1cc2c(cc1OC)[C@@H](Cc1cc(OC)c(OC)c(OC)c1)[N+](C)(CCCOC(=O)CC/C=C/CCC(=O)OCCC[N+]1(C)CCc3cc(OC)c(OC)cc3[C@H]1Cc1cc(OC)c(OC)c(OC)c1)CC2 (stereo not given in full) | inactive | 
5 | NC(=O)CC[C@@H]1NC(=O)[C@H](Cc2ccccc2)NC(=O)[C@H](Cc2ccc(O)cc2)NC(=O)[C@@H](N)CSSC[C@@H](C(=O)N2CCC[C@H]2C(=O)N[C@@H](CCCN=C(N)N)C(=O)NCC(N)=O)NC(=O)[C@H](CC(N)=O)NC1=O | inactive | 
6 | CNCCC=C1c2ccccc2CCc2ccccc21 |  | -27.7%
7 | CO[C@H](C(=O)[C@@H](O)[C@@H](C)O)C1Cc2cc3cc(O[C@H]4C[C@@H](O[C@H]5C[C@@H](O)[C@H](O)[C@@H](C)O5)[C@@H](O)[C@@H](C)O4)c(C)c(O)c3c(O)c2C(=O)[C@H]1O[C@H]1C[C@@H](O[C@H]2C[C@@H](O[C@H]3C[C@](C)(O)[C@H](O)[C@@H](C)O3)[C@H](O)[C@@H](C)O2)[C@H](O)[C@@H](C)O1 (stereo not given in full) | inactive | 
8 | CC[C@@H](C)[C@H](N)C(=O)O |  | 20.2%
9 | O=C1CC[C@@H](C(=O)N[C@H]2C[C@@H]2c2ccccc2)N1 |  | -7.84%
10 | CC/C=C\C/C=C\C/C=C\C/C=C\C/C=C\C/C=C\CCC(=O)O |  | -15%
11 | SC1CCCCC1 |  | -21.1% [at 95.3 µM]
12 | CC(C)NCC1CCc2cc(CO)c([N+](=O)[O-])cc2N1 (stereo not given) |  | -13.6% [at 39.1 µM]
13 | O=C(Cn1cnnn1)N[C@@H]1C(=O)N2C(C(=O)O)=C(CSc3nncs3)CS[C@H]12 | inactive | 
14 | Clc1nc(C(Cl)(Cl)Cl)c(Cl)c(Cl)c1Cl | 61.1 µM (active) | 
15 | CCCCCCCCCCCCCC(=O)OCC(COP(=O)([O-])OCC[N+](C)(C)C)OC(=O)CCCCCCCCCCCCC (stereo not given) |  | -22.9%
16 | O=C(CCCCCCCCc1cccnc1)N1CCC(C=C(c2ccccc2)c2ccccc2)CC1 | 24.3 µM (active) | 
17 | CC(=O)OCC(=O)[C@@]1(O)CC[C@H]2[C@@H]3C[C@H](C)C4=CC(=O)C=C[C@]4(C)[C@H]3[C@@H](O)C[C@@]21C |  | -22.1%
18 | NCCCC(=O)O |  | 11.6%
19 | C=C1[C@H](CO)[C@@H](O)C[C@@H]1n1cnc2c(=O)[nH]c(N)nc21 |  | 15.4%
20 | CCCCCN=C(N)N/N=C/c1c[nH]c2ccc(OC)cc12 |  | 16.8%

Row | Structure (SMILES) | Potency | activity change, negative = cytotoxicity
21 | C=CCN1C(=O)C(CC(C)C)NC1=S (stereo not given) | inactive | 
22 | CCCC(=O)c1cc(O)c(O)cc1O |  | 10.4%
23 | CCC(=O)OC(OP(=O)(CCCCc1ccccc1)CC(=O)N1C[C@H](C2CCCCC2)C[C@H]1C(=O)O)C(C)C (stereo not given in full) |  | -10.9%
24 | CCCCCCCCCCCC[n+]1ccc2ccccc2c1 | 29.8 µM (active) | 
25 | COC1[C@@H](O[C@@H]2O[C@H](C)[C@@H](O[C@H]3C[C@@](C)(O)[C@H](OC(=O)CC(C)C)[C@H](C)O3)[C@H](N(C)C)[C@H]2O)[C@@H](CC=O)C[C@@H](C)[C@@H](O)/C=C/C=C/C[C@@H](C)OC(=O)C[C@H]1OC(C)=O (stereo not given in full) |  | 11.3% [at 39.1 µM]
26 | CCN(CC)CCNC(=O)c1ccc(NS(C)(=O)=O)cc1 |  | 7.27%
27 | CCC1OC(=O)C[C@@H](O)[C@H](C)[C@@H](O[C@@H]2O[C@H](C)C[C@H](N(C)C)[C@H]2O)[C@@H](CC=O)C[C@@H](C)C(=O)/C=C/[C@]2(C)OC2C1C (stereo not given in full) | inactive | 
28 | CC1(C)S[C@@H]2[C@H](N3C(=O)C(c4ccccc4)NC3(C)C)C(=O)N2[C@H]1C(=O)O (stereo not given in full) |  | 8.34%
29 | CC(C)(C)c1ccc2c(S(=O)(=O)O)c(C(C)(C)C)ccc2c1 | inactive | 
30 | CSCC[C@H](NC(=O)[C@H](Cc1ccc(OS(=O)(=O)O)cc1)NC(=O)[C@@H](N)CC(=O)O)C(=O)NCC(=O)N[C@@H](Cc1c[nH]c2ccccc12)C(=O)N[C@@H](CCSC)C(=O)N[C@@H](CC(=O)O)C(=O)N[C@@H](Cc1ccccc1)C(N)=O | inactive | 
31 | CN1C(=O)C[C@@H](C(=O)N[C@@H](Cc2cnc[nH]2)C(=O)N2CCC[C@H]2C(N)=O)NC1=O |  | 4.89%
32 | CCCCCCCCCCCCCCCCCCNC(=O)OC1CCN(C(=O)OC[C@H](COC(=O)N(Cc2cccc[n+]2CC)C(=O)c2ccccc2OC)OC)CC1 | 26.6 µM (active) | 
33 | NC[C@@H]1CC[C@@H](N)[C@@H](O[C@H]2[C@H](O)[C@@H](O[C@H]3O[C@H](CO)[C@@H](O)[C@H](N)[C@H]3O)[C@H](N)C[C@@H]2N)O1 |  | 10.8%
34 | CC1=C(/C=C/C(C)=C/C=C/C(C)=C/C=C/C=C(C)/C=C/C=C(C)/C=C/C2=C(C)CCCC2(C)C)C(C)(C)CCC1 |  | 20.1%
35 | NC(=O)[C@@H]1C[C@]2(NC(=O)NC2=O)c2cc(F)ccc2O1 |  | 10.5%
36 | O=C1c2ccccc2-c2n[nH]c3cccc1c23 |  | -10.8%
37 | Cc1c(O)c(=O)ccn1C |  | 17.9%
38 | COc1c(Br)cc(Br)c(C)c1Br |  | -9.1%
39 | NCC[C@H](O)C(=O)N[C@@H]1C[C@H](N)[C@@H](O[C@H]2O[C@H](CN)CC[C@H]2N)[C@H](O)[C@H]1O[C@H]1O[C@H](CO)[C@@H](O)[C@H](N)[C@H]1O |  | 10.2%
40 | CCCCCCCCCCCCCCCCCCOCC(COP(=O)([O-])OCC[N+](C)(C)C)OC (stereo not given) |  | 7.49%
